{"source": "PubChem BioAssay (NCATS)", "note": "Results filed as inconclusive are left out. Entries that show only a call come without a potency. Activity calls are given as the source filed them. Calls follow the shape of the dose curve; as a rule, active = well fitted activation curve with a large enough effect in the main read-out, with a control signal flat (not every such curve was filed as active); inconclusive = small, poorly fitted or top-dose-only effect, or effect the other way, or a change in a side signal; inactive = flat fitted curve, though single readings scatter."}
{"biological_target": "3',5'-cyclic-AMP phosphodiesterase 4B (Homo sapiens) (UniProt Q07343)", "sequence (Q07343 whole entry, looked up)": "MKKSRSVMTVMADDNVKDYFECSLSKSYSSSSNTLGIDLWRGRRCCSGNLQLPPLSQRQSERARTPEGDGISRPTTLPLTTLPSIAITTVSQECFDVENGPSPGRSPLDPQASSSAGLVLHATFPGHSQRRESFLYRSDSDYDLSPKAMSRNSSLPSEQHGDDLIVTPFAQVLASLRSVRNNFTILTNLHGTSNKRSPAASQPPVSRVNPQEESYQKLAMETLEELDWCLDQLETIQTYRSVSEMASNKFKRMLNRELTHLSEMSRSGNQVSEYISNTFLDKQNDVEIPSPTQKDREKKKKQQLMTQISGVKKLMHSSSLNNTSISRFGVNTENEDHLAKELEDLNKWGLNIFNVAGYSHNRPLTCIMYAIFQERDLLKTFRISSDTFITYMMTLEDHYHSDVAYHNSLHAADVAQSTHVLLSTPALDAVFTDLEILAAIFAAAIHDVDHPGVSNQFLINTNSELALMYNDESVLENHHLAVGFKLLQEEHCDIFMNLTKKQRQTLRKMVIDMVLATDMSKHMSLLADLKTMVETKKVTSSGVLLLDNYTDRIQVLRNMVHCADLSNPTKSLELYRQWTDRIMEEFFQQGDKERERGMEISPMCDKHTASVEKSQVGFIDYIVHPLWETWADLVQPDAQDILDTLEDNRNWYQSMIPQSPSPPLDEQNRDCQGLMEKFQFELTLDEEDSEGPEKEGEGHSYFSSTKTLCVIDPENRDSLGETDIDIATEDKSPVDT", "experiment": "qHTS Assay for Inhibitors of PDE-IV (AID 607)", "settings": "HEK293 ACTOne CNG channel cells, membrane potential fluorescence; series mostly up to 22.9 µM", "outline": "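Cell-based read-out of cAMP via a modified cyclic nucleotide-gated channel and membrane potential dye (535/590 nm) in HEK293 cells expressing PDE4 endogenously. Compounds tested up to 22.9 uM final; 100 uM RO 20-1724 reference.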"}
{"smiles": "O=C(c1ccc(OCCN2CCCCC2)cc1)c1c(-c2ccc(O)cc2)sc2cc(O)ccc12", "Potency": "inactive"}
{"smiles": "COc1cc2nc(N3CCN(C(=O)c4ccco4)CC3)nc(N)c2cc1OC", "Potency": "inactive"}
{"smiles": "Clc1ccccc1C(c1ccccc1)(c1ccccc1)n1ccnc1", "Potency": "inactive"}
{"smiles": "CN1CCN(C2=Nc3cc(Cl)ccc3Nc3ccccc32)CC1", "Potency": "inactive"}
{"smiles": "CN1CCC(=C2c3ccccc3CC(=O)c3sccc32)CC1", "Potency": "inactive"}
{"smiles": "NC(=O)OCC(COC(N)=O)c1ccccc1", "Potency": "inactive"}
{"smiles": "CS(=O)(=O)Nc1ccc([N+](=O)[O-])cc1Oc1ccccc1", "Potency": "inactive"}
{"smiles": "CCOC(=O)Nc1ccc(NCc2ccc(F)cc2)nc1N", "Potency": "inactive"}
{"smiles": "CN(C)CCOC(c1ccccc1)c1ccccc1", "Potency": "inactive"}
{"smiles": "Cc1cc(C(C)(C)C)cc(C)c1CC1=NCCN1", "Potency": "inactive"}
{"smiles": "Cc1cc(C(C)(C)C)c(O)c(C)c1CC1=NCCN1", "Potency": "inactive"}
{"smiles": "COC(=O)Nc1nc2ccc(C(=O)c3cccs3)cc2[nH]1", "Potency": "inactive"}
